# Screening results as filed in PubChem.
# Sm TGR block: inhibitors of Schistosoma mansoni thioredoxin glutathione reductase | purified TGR, DTNB reduction, TNB absorbance 405 nm | Potency, µM (titrated, usually from 114 µM), inactives show at the top dose activity change, negative = inhibition, actives largely listed as inhibitors | actives 3% (n = 360,000); further: potency means the concentration at half of the fitted maximal effect; nearly all actives have a fitted effect of over 60% in size
#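 First, TGR (20 nM dispensed) and NADPH were mixed with compound. Second, a 15 min room-temperature incubation followed. Third, further NADPH and then DTNB were added to start the reaction. Finally, TNB absorbance was monitored kinetically.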
# HCMV inh: inhibitors of human cytomegalovirus | HFF cells, HCMV-luciferase reporter, 72 h; hits give low values | activity change, negative = inhibition, % at 57.5 µM | actives 4.5% (n = 410,000); in the data active means activity change below about -60%; inconclusive means no clear call, values can overlap the other calls; inactive means above about -39%
#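 Steps: HFFs plated, 16 h 37C; compounds added; HCMV-luciferase added to MOI 1 PFU/cell; 72 h 37C; OneGlo reagent, 5 min room temperature; luminescence read, normalized to controls.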
# FBPA Giardia inh: blocks Giardia fructose-bisphosphate aldolase activity. A8B2U2. purified Giardia FBPA. Potency, µM (titrated, usually from 59.6 µM), inactives show at the highest dose activity, negative = inhibition, hits mostly inhibitors. AID 2451. actives 0.71% (n = 290,000); further: potency means the concentration at half of the fitted maximal effect; nearly all actives have a fitted effect of over 55% in size
# Target sequence (A8B2U2 whole entry, looked up): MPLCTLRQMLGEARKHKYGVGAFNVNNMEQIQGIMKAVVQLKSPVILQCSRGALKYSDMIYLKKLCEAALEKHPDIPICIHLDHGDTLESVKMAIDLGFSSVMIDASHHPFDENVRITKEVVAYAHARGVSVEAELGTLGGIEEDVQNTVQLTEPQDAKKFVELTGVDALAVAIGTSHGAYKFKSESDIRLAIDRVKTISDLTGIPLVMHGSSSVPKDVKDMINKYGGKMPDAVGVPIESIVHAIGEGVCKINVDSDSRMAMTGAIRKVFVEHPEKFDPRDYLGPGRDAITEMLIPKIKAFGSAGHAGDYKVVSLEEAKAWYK
#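 Giardia FBPA (40 nM reagent) was preincubated 10 min at RT with compound (up to 57.5 uM final), then substrate plus GAPDH/TPI/NAD/arsenate coupling system with diaphorase/resazurin was added; resorufin fluorescence (525/598 nm) was read after 20 min.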
# Pf growth 48h: P. falciparum growth inhibition at 48 hours (one generation) | P. falciparum luciferase growth in erythrocytes, 48 h | Potency, µM (top dose mostly 28.7 µM), for the others: at the top dose activity change, negative = inhibition, hits mostly inhibitors | actives 5.9% (n = 310,000); further: potency means the concentration at half of the fitted maximal effect
#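 Here the parasites carry a stable luciferase gene and grow inside erythrocytes in Albumax-based RPMI medium with compound for one erythrocytic cycle. Activity is scored as loss of luminescent signal.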
# Pf growth 96h: P. falciparum growth inhibition at 96 hours | actives 6.9% (n = 320,000) | Potency, µM (titrated, usually from 28.7 µM), without a hit: top-dose activity change, negative = inhibition, hits mostly inhibitors | P. falciparum luciferase reporter growth, 96 h; further: potency means the concentration at half of the fitted maximal effect
#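 Two parasite generations (96 h, 37 C, 5% CO2) of compound exposure in infected erythrocytes (0.05% parasitemia, 2% hematocrit). Luciferase-reporter P. falciparum; decreased luminescence indicates inhibited growth, aimed at apicoplast-acting delayed death.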
# The depositor's hits bear a star; ? = inconclusive; . = not tested or not shown; [ ] = another dose, or the depositor's remark. The list is a sample of the results. Unless noted, the call rests on the fitted dose curve; in most records, active means well fitted curve in the direction sought with a large enough effect; inconclusive means small, poorly fitted or top-dose-only effect, or another doubt; inactive means no such curve, though single readings can be large; an effect the other way counts as inactive or inconclusive. On the % scale 0 is the no-effect control and ±100 the full control effect.
SMILES,Sm TGR block,HCMV inh,FBPA Giardia inh,Pf growth 48h,Pf growth 96h
Cc1ccccc1NC(=O)C1CCN(S(=O)(=O)c2c(C)noc2/C=C/c2ccco2)CC1,-35%,-16,.,.,.
CC1=C(C(=O)Nc2ccc(C)cc2C)C(CC(C)C)n2nc(SCc3ccccc3C)nc2N1 (centres undefined),-3%,-7,.,.,.
CC1(C)CC(=O)C(C=NCCN2CCN(C(=O)c3ccc(Br)cc3)CC2)=C(O)C1,28µM*,5,1%,-25%,-16%
COc1ccc(C(=S)N2CCCCCC2)cc1,-19%,-21,0%,25%,-22%
CCOc1ccc(Cl)cc1C1=CC(=O)C[C@H](c2ccc(OC)cc2)C1,-3%,-39,.,?,?
O=C(Nc1cc(S(=O)(=O)N2CCOCC2)ccc1O)c1ccc(NS(=O)(=O)c2ccc(Cl)s2)cc1,-25%,-23,29%,32%,-3%
Cc1ccc(S(=O)(=O)Cc2nc(-c3ccc(C(=O)NCCCOC(C)C)cc3)oc2C)cc1,-35%,12,.,.,.
